Inconclusive results are not listed. A call without a number means that no potency is given here. Active and inactive are the calls of the source. The call rests on the fitted dose curve; in most records, active means well fitted cell-killing curve with a large enough effect in the repeat runs; inconclusive means weak or mixed curves, or effect the other way; inactive means no such curve, though single readings can be large or run the other way.
assay: qHTS assay to identify small molecule agonists of the RXR signaling pathway - cell viability counter screen (AID 1159529); conditions: RXR-alpha-bla HEK293T viability, CellTiter-Glo, 16 h; series mostly up to 76.8 µM; further: nearly all actives have a fitted effect of over 50% in size
Text: National Center for Advancing Translational Sciences [NCATS]
NIH Chemical Genomics Center [NCGC]
U.S. Environmental Protection Agency [EPA]
National Institutes of Environmental Health Sciences [NIEHS]
National Toxicology Program [NTP]
U.S. Food and Drug Administration [FDA]
The Retinoid X receptor (RXR), a nuclear hormone receptor expressed in liver, spleen, placenta, epidermis, central nervous system. These receptors are able to form homo and heterodimers with other nuclear receptors and due to this heterodimerizing ability, RXR functions as master regulators producing diverse physiological effects. Three subtypes of RXR exist; alpha, beta and gamma. Retinoid X receptor alpha (RXR-alpha) has potential roles in metabolic signaling pathways, skin alopecia, dermal cysts, cardiac development, insulin sensitization etc. Therefore screening environmental chemicals on RXR-alpha signaling can be used for the studies focused on such therapeutic applications. For quantification of RXR-alpha ligands signaling, GeneBLAzer RXR alpha-UAS-bla HEK 293T (Life Technologies, Carlsbad, CA) cells containing a beta-lactamase reporter-gene under control of Retinoid X receptor-alpha response element were used to screen Tox21 10K library. The cytotoxicity of the Tox21 compound library against the RXR-alpha HEK 293T cell line was tested in parallel by measuring cell viability using CellTiter-Glo assay (Promega Corporation, Madison, WI) in the same wells.
Tox21 Assay Protocol Summary:
RXR-alpha HEK 293T cells were dispensed at 2,000 cells/6 uL of assay medium containing 2% charcoal-stripped FBS using a Multidrop Combi (ThermoFisher Scientific, Waltham, MA) dispenser. The assay was performed in black wall/clear-bottom 1536-well plates (Greiner Bio-One North America Inc. Monroe, NC). Tetraoctyl ammonium bromide was used as a positive control in the cytotoxicity screen. After the assay plates were incubated at 37 C and 5% CO2 for 5 hr, 23 nL of compounds dissolved in DMSO, positive control or DMSO only were transferred to the assay plate by a Pintool station (Kalypsys, San Diego, CA). The assay plates were incubated at 37 C and 5% CO2 for 16 hr. One uL of LiveBLAzer B/G FRET substrate (Life Technologies) was added using a Flying Reagent Dispenser (FRD) (Aurora Discovery, San Diego, CA) and the plates were incubated at room temperature for 2 hr. Fluorescence intensity (405 nm excitation, 460/530 nm emission) was measured using an Envision plate reader (PerkinElmer, Shelton, CT). For cytotoxicity, 4 uL/well of CellTiter-Glo reagent was added into the assay plates using an FRD. After 30 min incubation at room temperature, the luminescence intensity was measured using a ViewLux plate reader (PerkinElmer).
Potency means the concentration at half of the fitted maximal effect.

| SMILES | Potency | activity change, negative = cytotoxicity |
| --- | --- | --- |
| O=C(N/N=C/c1ccc([N+](=O)[O-])o1)c1ccc(O)cc1 | inactive |  |
| C1COCO1 | inactive |  |
| [O]=[Bi] |  | 0.795% [at 6.97 µM] (inactive) |
| Cc1ccccc1N1C(=O)c2cc(S(N)(=O)=O)c(Cl)cc2NC1C (stereo not given) | inactive |  |
| O=C(O)c1ccc(CO)o1 | inactive |  |
| CC(C)OCC1CO1 (stereo not given) | inactive |  |
| O=C(O)c1cccnc1C(=O)O | inactive |  |
| O=C(Nc1ccc([N+](=O)[O-])cc1)Nc1ccc([N+](=O)[O-])cc1 | 0.952 µM (active) |  |
| CC(=O)OCC(=O)[C@H]1CC[C@H]2[C@@H]3CCC4=CC(=O)CC[C@]4(C)[C@H]3CC[C@]12C | inactive |  |
| O=[N+]([O-])c1cccc(S(=O)(=O)NCCNS(=O)(=O)c2cccc([N+](=O)[O-])c2)c1 | inactive |  |
| CO[C@H]1O[C@H](CO)[C@@H](O)[C@H](O)[C@H]1O | inactive |  |
| CC(=O)Oc1ccc(C(=C2CCCCC2)c2ccc(OC(C)=O)cc2)cc1 | inactive |  |
| Cc1cc(OI)c(C(C)C)cc1-c1cc(C(C)C)c(OI)cc1C | inactive |  |
| CC(C)(CCl)c1ccccc1 | inactive |  |
| CCCOC(=O)c1ccc(N)cc1 | inactive |  |
| CCCCC(=O)O[C@]1(C(=O)CO)[C@@H](C)C[C@H]2[C@@H]3CCC4=CC(=O)C=C[C@]4(C)[C@@]3(F)[C@@H](O)C[C@@]21C | inactive |  |
| CCc1c2c(nc3ccc(OC(=O)N4CCC(N5CCCCC5)CC4)cc13)-c1cc3c(c(=O)n1C2)COC(=O)[C@]3(O)CC | inactive |  |
| O=C(OCCOCCO)c1ccccc1Nc1cccc(C(F)(F)F)c1 | inactive |  |
| CC(=O)Nc1ccccc1C | inactive |  |
| O=C(O)C(Cc1cc(I)c(O)c(I)c1)c1ccccc1 (stereo not given) | inactive |  |

| SMILES | Potency | activity change, negative = cytotoxicity |
| --- | --- | --- |
| CCOC(=N)CC(=O)OCC | inactive |  |
| C=CC(C)=CCC=C(C)C | inactive |  |
| C/C(=N/NC(=O)c1ccncc1)C(=O)O | inactive |  |
| Nc1ccc(S(=O)(=O)O)cc1 | inactive |  |
| N#C/C(=C1/SC[C@@H](c2ccc(Cl)cc2Cl)S1)n1ccnc1 | inactive |  |
| OCC1CC=CCC1 (stereo not given) | inactive |  |
| CCOC(=O)OCC | inactive |  |
| O=C(C(=O)c1ccccc1)c1ccccc1 | inactive |  |
| CO[Si](C)(OC)OC | inactive |  |
| NC(=O)Nc1ccc(Cl)c(Cl)c1 | inactive |  |
| Nc1ccc(S(=O)(=O)O)c(N)c1 | inactive |  |
| CN1CCN(CCCN2c3ccccc3Sc3ccc(S(=O)(=O)N(C)C)cc32)CC1 | 23.9 µM (active) |  |
| CCCCCCCCCCCC(=O)[O][Sn]([CH2]CCC)([CH2]CCC)[O]C(=O)CCCCCCCCCCC | inactive |  |
| CCOC(=O)C(C)Oc1ccc(Oc2nc3ccc(Cl)cc3o2)cc1 (stereo not given) | inactive |  |
| CC1=CC(O)CC(C)(C)C1 (stereo not given) | inactive |  |
| OC(CCCN1CCCCC1)(c1ccccc1)c1ccccc1 | inactive |  |
| COc1ccccc1N=Nc1c(S(=O)(=O)O)cc2cc(S(=O)(=O)O)cc(NC(C)=O)c2c1O | inactive |  |
| CC(=O)OCC(=O)[C@@]12OC(C)(C)O[C@@H]1C[C@H]1[C@@H]3C[C@H](F)C4=CC(=O)C=C[C@]4(C)[C@@]3(F)[C@@H](O)C[C@@]12C | inactive |  |
| CCOC(=O)[C@@H](C)Oc1ccc(Oc2nc3ccc(Cl)cc3o2)cc1 | inactive |  |
| CC1(C)C(=O)N(Br)C(=O)N1Cl | inactive |  |
